Measured values reported in PubChem BioAssay (NCI).
The panel holds about 83,000 compounds, 20% with a hit somewhere; the sample as a whole holds those more often.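 Note: values are percent growth. 100 is the growth of untreated cells, values between 100 and 0 indicate rising inhibition; between -100 and 0 indicates cell death.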 The source made the active and inactive calls. The calls were made as follows: active = growth percent below 10; inactive = the rest.

Assays:
Experiment in all cases: NCI-60 one-dose screen, 48 h (100 = growth as untreated, 0 = no growth, -100 = all killed)
Conditions in all cases: 10 µM unless noted
HCT-15 colon = test system: HCT-15 colon
HT29 colon = test system: HT29 colon
SNB-75 CNS = test system: SNB-75 CNS
SNB-19 CNS = test system: SNB-19 CNS
U251 CNS = test system: U251 CNS
PC-3 prostate = test system: PC-3 prostate
SK-MEL-5 melanoma = test system: SK-MEL-5 melanoma
UACC-62 melanoma = test system: UACC-62 melanoma
LOX IMVI melanoma = test system: LOX IMVI melanoma
SK-MEL-28 melanoma = test system: SK-MEL-28 melanoma

Measured: growth

C/C(Nc1ccc(Cl)c(Cl)c1)=C1\CCOC1=O
inactive: HCT-15 colon 84% | HT29 colon 84.8% | SNB-75 CNS 78.6% | SNB-19 CNS 106% | U251 CNS 91% | PC-3 prostate 86.8% | SK-MEL-5 melanoma 101% | UACC-62 melanoma 71.2% | LOX IMVI melanoma 67.6% | SK-MEL-28 melanoma 111%

Cc1ccc(-c2nc3nc(-c4ccccc4)nc(N4CCNCC4)c3o2)cc1
active: HCT-15 colon -77% | HT29 colon -74.4% | SNB-75 CNS -90.7% | SNB-19 CNS -80.6% | U251 CNS -90.2% | PC-3 prostate -81.6% | SK-MEL-5 melanoma -95.8% | UACC-62 melanoma -87.8% | LOX IMVI melanoma -78.6% | SK-MEL-28 melanoma -90.1%

CC(C)(C)n1cc(-c2ccnc(NCCNS(=O)(=O)c3cccc4ccccc34)c2)c(-c2cccc(F)c2)n1
active: HCT-15 colon -37.2% | HT29 colon -29.6% | SNB-75 CNS -17.6% | U251 CNS -18.7% | PC-3 prostate 4.9% | SK-MEL-5 melanoma -97.1% | UACC-62 melanoma 8% | LOX IMVI melanoma -86.8% | SK-MEL-28 melanoma -2.58%
inactive: SNB-19 CNS 27.5%

CN1CCN(C(=O)c2ccc(NC(=O)Nc3ccc(-c4nc(N5CCOCC5)c5cccn5n4)cc3)cc2)CC1
active: HT29 colon 5.74% | SNB-75 CNS -37.7% | SNB-19 CNS 3.27% | U251 CNS 3.91% | PC-3 prostate 5.5% | SK-MEL-5 melanoma -61.6% | UACC-62 melanoma -41.3% | LOX IMVI melanoma -3.2% | SK-MEL-28 melanoma -18.4%
inactive: HCT-15 colon 13.2%

N#C/C(=C\c1ccc(-c2ccc(Cl)cc2)o1)C(=O)Nc1ncc(Cc2ccc(Cl)cc2)s1
active: SNB-75 CNS -31.1% | U251 CNS -33.9%
inactive: HCT-15 colon 37.6% | HT29 colon 62.4% | SNB-19 CNS 79.1% | PC-3 prostate 28.8% | SK-MEL-5 melanoma 94.7% | UACC-62 melanoma 46.1% | LOX IMVI melanoma 15.5% | SK-MEL-28 melanoma 34.2%

O=C1Nc2ccccc2/C1=C\c1nc(-c2ccccc2F)n2ccccc12
inactive: HCT-15 colon 42.3% | HT29 colon 11.6% | SNB-19 CNS 45.8% | PC-3 prostate 44.1% | SK-MEL-5 melanoma 37.8% | UACC-62 melanoma 38.8% | LOX IMVI melanoma 13.6% | SK-MEL-28 melanoma 69.3%
active: SNB-75 CNS -68.2% | U251 CNS -3.26%

Cc1ccccc1Cn1cnc2ccc(-c3cc(NC(=O)c4ccc(NC5CCN(C)CC5)cc4)n[nH]3)cc21
active: SNB-75 CNS -11.4%
inactive: HCT-15 colon 102% | HT29 colon 56.6% | SNB-19 CNS 95% | U251 CNS 75.9% | PC-3 prostate 68.8% | SK-MEL-5 melanoma 79.3% | UACC-62 melanoma 73.2% | LOX IMVI melanoma 56.7% | SK-MEL-28 melanoma 92.2%

COc1ccc(C(=O)C2C(c3ccc(OC)cc3)CN(C)C23C(=O)Nc2ccccc23)cc1 (stereo not given)
inactive: HCT-15 colon 86.9% | HT29 colon 84.3% | SNB-75 CNS 76.7% | SNB-19 CNS 86% | U251 CNS 92.9% | PC-3 prostate 75.3% | SK-MEL-5 melanoma 99.1% | UACC-62 melanoma 66.3% | LOX IMVI melanoma 93% | SK-MEL-28 melanoma 105%

COc1ccc(C2c3sc4c(F)cccc4c3Oc3nc[nH]c(=O)c32)cc1 (stereo not given)
inactive: HCT-15 colon 74.9% | HT29 colon 107% | SNB-75 CNS 88.2% | SNB-19 CNS 79% | U251 CNS 89.7% | PC-3 prostate 65.8% | SK-MEL-5 melanoma 75.4% | UACC-62 melanoma 60.1% | LOX IMVI melanoma 82.9% | SK-MEL-28 melanoma 92.6%

COc1ccc(-c2cc(-c3ccc(Cl)cc3)c(C#N)c(=O)n2CCCCC(=O)Nc2ccccc2N)cc1
inactive: HCT-15 colon 19.3% | HT29 colon 21.1% | SNB-75 CNS 22.5% | SNB-19 CNS 69.9% | U251 CNS 55.1% | PC-3 prostate 50.1% | UACC-62 melanoma 23.7% | SK-MEL-28 melanoma 65.4%
active: SK-MEL-5 melanoma -39.1% | LOX IMVI melanoma -60.9%

O=C1c2ccc3c4ccc5c6c(ccc(c7ccc(c2c37)C(=O)N1CCC[P+](c1ccccc1)(c1ccccc1)c1ccccc1)c64)C(=O)N(CCC[P+](c1ccccc1)(c1ccccc1)c1ccccc1)C5=O
inactive: HCT-15 colon 67.9% | HT29 colon 26.4% | SNB-75 CNS 131% | SNB-19 CNS 42.4% | U251 CNS 22.3% | PC-3 prostate 56.1% | SK-MEL-5 melanoma 18.5% | UACC-62 melanoma 54.5% | LOX IMVI melanoma 17% | SK-MEL-28 melanoma 15.2%

CCCCNc1ccc(C#N)c(OCCN(CC)CC)c1
inactive: HCT-15 colon 102% | HT29 colon 94.7% | SNB-75 CNS 88.2% | SNB-19 CNS 98.1% | U251 CNS 103% | PC-3 prostate 93.1% | SK-MEL-5 melanoma 93.9% | UACC-62 melanoma 103% | LOX IMVI melanoma 102% | SK-MEL-28 melanoma 101%

CC(=O)OCc1nc(C#N)c(N(C)C)o1
inactive: HCT-15 colon 88.6% | HT29 colon 99.2% | SNB-75 CNS 81.5% | SNB-19 CNS 95.9% | U251 CNS 95.5% | PC-3 prostate 104% | SK-MEL-5 melanoma 105% | UACC-62 melanoma 89.3% | LOX IMVI melanoma 99.2% | SK-MEL-28 melanoma 109%

CCN1C(=O)N(CC)C2C1NN=c1s/c(=C\c3ccc(Cl)cc3Cl)c(=O)n12 (stereo not given)
inactive: SNB-75 CNS 19.7% | SNB-19 CNS 27.9% | U251 CNS 11% | PC-3 prostate 24.6% | UACC-62 melanoma 28.9% | LOX IMVI melanoma 18.3% | SK-MEL-28 melanoma 66.1%
active: HCT-15 colon 9.51% | HT29 colon 2.8% | SK-MEL-5 melanoma -20.8%

N#Cc1cccc(F)c1
inactive: HCT-15 colon 97.8% | HT29 colon 104% | SNB-75 CNS 127% | SNB-19 CNS 94.4% | U251 CNS 110% | PC-3 prostate 102% | SK-MEL-5 melanoma 107% | UACC-62 melanoma 102% | LOX IMVI melanoma 107% | SK-MEL-28 melanoma 117%
